Activity calls are given as the source filed them. The call rests on the fitted dose curve; in most records, active means well fitted inhibition curve with a large enough effect in the repeat runs (not every such curve was filed as active); inconclusive means weak or mixed curves; inactive means flat fitted curve, though single readings scatter.

In the assay the target is Thyrotropin-releasing hormone receptor (Homo sapiens) (UniProt P34981). As to the kind of experiment: qHTS assay to identify small molecule antagonists of the thyrotropin-releasing hormone receptor (TRHR) signaling pathway (AID 1346877). The conditions noted are these: TRHR-HEK293, TRH-induced calcium fluorescence, antagonist mode; series mostly up to 51.3 µM. The method, boiled down: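 HEK293/TRHR cells, 18 h, 37 °C; Ca2+ dye 2 h; cpd 5 min RT; TRH 1 nM final; fluorescence read 3 min, 1 s intervals; 15 concs, triplicate.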
Thyrotropin-releasing hormone receptor (Homo sapiens), sequence (P34981 whole entry, looked up): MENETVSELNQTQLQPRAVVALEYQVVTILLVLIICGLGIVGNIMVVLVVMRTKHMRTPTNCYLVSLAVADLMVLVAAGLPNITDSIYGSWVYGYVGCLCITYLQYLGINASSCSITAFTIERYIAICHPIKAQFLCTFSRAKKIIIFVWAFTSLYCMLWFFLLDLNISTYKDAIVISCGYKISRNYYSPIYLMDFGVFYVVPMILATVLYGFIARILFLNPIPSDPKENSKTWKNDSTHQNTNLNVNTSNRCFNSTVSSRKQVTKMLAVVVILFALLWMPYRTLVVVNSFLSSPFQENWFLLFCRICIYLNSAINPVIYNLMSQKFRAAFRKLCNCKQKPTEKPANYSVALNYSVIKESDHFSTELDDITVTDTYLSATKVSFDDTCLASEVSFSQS
In general terms: qHTS replaces the single test concentration by a dilution series.
For `CCCCCCC/C=C/C=O`, the outcome was inactive. As to `OCCCO`, the result was inactive. Turning to `CC/C=C/CCO`, the outcome was inactive.

In the case of `COc1cccc([C@H](O)C2CCN(CCc3ccc(F)cc3)CC2)c1OC`, the result was inactive. For the molecule `N#Cc1ccc(CC(=O)c2cccc(C(F)(F)F)c2)cc1`, the result was inactive. In the case of `C[C@]12CCC(=O)C=C1[C@@H]1C[C@@H]1[C@H]1[C@@H]3[C@@H]4C[C@@H]4[C@@]4(CCC(=O)O4)[C@@]3(C)CC[C@@H]12` it was “inactive”; in that of `COc1ccc(C(=O)Nc2ccccc2)cc1[N+](=O)[O-]`, “inactive”.

As to `O=C(Cl)c1cc(Cl)cc(Cl)c1`, the result was inactive. In the case of `O=C(Nc1ccc2c(c1)Cc1ccccc1-2)C(F)(F)F`, the outcome was inactive. In the case of `O=c1[nH]nc(-c2ccc([N+](=O)[O-])o2)o1`, the result was inactive.

For the molecule `COc1ccnc2c1CCCCC2S(=O)c1nc2ccccc2[nH]1` (stereo not given), the result was inactive.

With `CCOCCn1c(N2CCCN(C)CC2)nc2ccccc21`, the result was inactive. In the case of `OCCOc1cccc(OCCO)c1` it was “inactive”.

For `CC1=C(C)C(=O)C(CCCCC#CCCCC#CCO)=C(C)C1=O`, the result was inactive.

For the molecule `C(/C=C/C=C/Nc1ccccc1)=Nc1ccccc1`, the result was inactive.

These data come from PubChem BioAssay (Tox21).
